Data from PMC10668032, “Altered binding affinity of SIX1-Q177R correlates with enhanced WNT5A and WNT pathway effector expression in Wilms tumor”.
Over roughly 33,000 sequences, “e-score” has its median near -0.053; the highest 2% begin near 0.38. What follows is part of a selection rich in the highest values, with near analogues and random picks from the rest.

Target: T1, SIX1 homeodomain (reference allele) (human, UniProt Q15475 108-198)
T1 sequence: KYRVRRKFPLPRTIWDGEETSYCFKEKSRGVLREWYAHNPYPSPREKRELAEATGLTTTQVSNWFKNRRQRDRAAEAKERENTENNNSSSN
Test: universal protein binding microarray; Universal all-10-mer PBM (8x60K, AMADID 030236), 300 nM GST-tagged protein, Alexa Fluor 488 anti-GST; buffer, salt, pH and temperature not stated (as in Berger); high values mean tight binding
Settings: protein: ivt; tags: N-terminal GST; dsDNA, one strand shown
Outline: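 Duplicate protein binding microarrays (universal 'all 10-mer', 8×60K format) were incubated with GST-tagged homeodomains at 300 nM final concentration. Binding was quantified as 8-mer E-scores with the Universal PBM Analysis Suite.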

Row | Sequence | binding signal [E-score]
1 | AGATACCA | 0.422 ± 0.0101
2 | TATCGTGA | 0.279 ± 0.00354
3 | AGGCGATA | 0.357 ± 0.00753
4 | CGCCTATC | 0.218 ± 0.0337
5 | GTATGAGA | 0.167 ± 0.0275
6 | CTGCTATC | 0.292 ± 0.00957
7 | AGCCGGAT | 0.382 ± 0.0208
8 | ATACCGTA | 0.391 ± 0.00392
9 | ATCATGAT | 0.3975 ± 0.000976
10 | GGCCGATA | 0.29107 ± 0.000269
11 | AGGTATCG | 0.4779 ± 0.00118
12 | GAAGGATC | 0.39 ± 0.012
13 | CATCCTGA | 0.169 ± 0.0388
14 | ATCAGGAT | 0.394 ± 0.00836
15 | GACACCAC | 0.439 ± 0.0198
16 | GACGTCTC | 0.163 ± 0.0364
17 | CAGTTATC | 0.176 ± 0.0291
18 | ATCTGACC | 0.282 ± 0.0195
19 | CGAGTACC | 0.185 ± 0.0226
20 | CCGGGTAG | 0.162 ± 0.0432
21 | GAACTATC | 0.23 ± 0.0598
22 | GAGACGGA | 0.272 ± 0.0111

Row | Sequence | binding signal [E-score]
23 | ATCCCCAC | 0.347 ± 0.0302
24 | ACTGTATC | 0.367 ± 0.00948
25 | GGATAGGA | 0.28 ± 0.0103
26 | GGCAATAC | 0.181 ± 0.00926
27 | CACGATAG | 0.245 ± 0.0038
28 | ATACCGGA | 0.381 ± 0.0112
29 | ATACCATA | 0.3938 ± 0.0037
30 | GTAACCCA | 0.169 ± 0.0635
31 | GATTATTA | 0.209 ± 0.0336
32 | ATACGGGG | 0.335 ± 0.018
33 | ATCTTCCC | 0.174 ± 0.0102
34 | CTAAGATA | 0.241 ± 0.105
35 | ACAGGTAT | 0.312 ± 0.0224
36 | AACGGATT | 0.204 ± 0.0564
37 | GATCCGTA | 0.383 ± 0.00781
38 | ATACGTGC | 0.358 ± 0.0375
39 | TAACCCGA | 0.213 ± 0.0195
40 | ATGATATC | 0.476 ± 0.0196
41 | TCCATACA | 0.166 ± 0.0645
42 | TACGTGGA | 0.195 ± 0.113
43 | ATAAGGTA | 0.247 ± 0.0353
44 | GGGTGTAA | 0.334 ± 0.00878

Row | Sequence | binding signal [E-score]
45 | AGCTATCA | 0.313 ± 0.116
46 | CACTCCGG | 0.195 ± 0.0209
47 | ATCCGGTC | 0.318 ± 0.00861
48 | AACAGATC | 0.2 ± 0.0405
49 | AGGATCCA | 0.346 ± 0.0238
50 | AGGAATCC | 0.197 ± 0.00841
51 | ATATCGAT | 0.411 ± 0.0335
52 | CCAGATAA | 0.234 ± 0.0252
53 | ATAGTATG | 0.258 ± 0.00892
54 | CCGGATAA | 0.299 ± 0.0306
55 | AGGATCCT | 0.385 ± 0.0102
56 | CCGATCTA | 0.2622 ± 0.00225
57 | GAGTAGAC | 0.214 ± 0.0128
58 | GTGATCAA | 0.236 ± 0.0408
59 | ATGGAGGA | 0.155 ± 0.0279
60 | ATTATCTC | 0.203 ± 0.126
61 | ATCATGCG | 0.24 ± 0.02
62 | ATCCCTGA | 0.272 ± 0.0262
63 | GATACCAA | 0.4303 ± 0.00174
64 | GATCAATC | 0.366 ± 0.0109
65 | AGCGTATA | 0.233 ± 0.0627
66 | CCGATGAG | 0.173 ± 0.0124

Row | Sequence | binding signal [E-score]
67 | AAGAATAC | 0.214 ± 0.0706
68 | AGTATCCA | 0.391 ± 0.00372
69 | CGGTATCA | 0.4855 ± 0.000332
70 | GCATACCC | 0.289 ± 0.0463
71 | ACCCGGAA | 0.184 ± 0.00414
72 | ATATAGTC | 0.209 ± 0.0236
73 | CTATCACA | 0.311 ± 0.0251
74 | CGGATCCG | 0.417 ± 0.0204
75 | GAGCGATC | 0.279 ± 0.0379
76 | ATCACTAC | 0.287 ± 0.0143
77 | CGTCTCGC | 0.167 ± 0.0173
78 | ATCATTAG | 0.281 ± 0.0368
79 | ATTATATG | 0.182 ± 0.0439
80 | GCTAATCC | 0.208 ± 0.0144
81 | ACGGATAG | 0.344 ± 0.0201
82 | ATGGTGTG | 0.183 ± 0.0828
83 | CCGATACG | 0.425 ± 0.0199
84 | ATCCCTCA | 0.312 ± 0.0176
85 | CACGTATA | 0.304 ± 0.0586
86 | CGATCACA | 0.273 ± 0.0408
87 | CACACCGG | 0.224 ± 0.0376
88 | AATATGCC | 0.16 ± 0.0322
